Bioassay records deposited in PubChem BioAssay by National Center for Advancing Translational Sciences (NCATS).
ELG1 DNA repair: ELG1-dependent DNA repair inhibition | HEK293T ELG1-luciferase reporter, luminescence, 16 h; DNA damage induced by 5-fluorouridine | Potency, µM (highest dose often 46.1 µM), most hits filed as inhibitors | 2.3% of 330,000 active; note: nearly all actives have a fitted effect of over 55% in size
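DMSO vehicle served as the neutral condition. Each well held 2,000 cells given 5-fluorouridine plus compound; after 16 hr at 37 °C/5% CO2, ONE-Glo was added and luciferase measured 30 min later.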
TSHR antag: blocks TSH signaling through the human TSH receptor. 0.2% of 330,000 active. activity change, negative = inhibition, % at 11.5 µM. TSHR-expressing cells, TSH-stimulated cAMP HTRF, 2 h; stronger effect = lower value. AID 504810;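 active = activity change below a set negative limit, meaning inhibition stronger than a set level, cut at about -70% in these data; inconclusive = activity change between two set negative limits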
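Antagonism was scored as loss of TSH-driven cAMP in TSHR cells, stimulated with 4nM TSH (EC80) for 2 hours at 37 deg C and detected by homogeneous HTRF competition immunoassay.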
RORgamma inh: ROR gamma (mouse) transcription inhibition; Drosophila S2 Gal4-RORgamma UAS-luciferase reporter, 20 h; Potency, µM (series often up to 53.6 µM), hits mostly inhibitors; 5.4% of 310,000 active; note: nearly all actives have a fitted effect of over 60% in size
Target sequence (P51450 whole entry, looked up, the tested form may be a part): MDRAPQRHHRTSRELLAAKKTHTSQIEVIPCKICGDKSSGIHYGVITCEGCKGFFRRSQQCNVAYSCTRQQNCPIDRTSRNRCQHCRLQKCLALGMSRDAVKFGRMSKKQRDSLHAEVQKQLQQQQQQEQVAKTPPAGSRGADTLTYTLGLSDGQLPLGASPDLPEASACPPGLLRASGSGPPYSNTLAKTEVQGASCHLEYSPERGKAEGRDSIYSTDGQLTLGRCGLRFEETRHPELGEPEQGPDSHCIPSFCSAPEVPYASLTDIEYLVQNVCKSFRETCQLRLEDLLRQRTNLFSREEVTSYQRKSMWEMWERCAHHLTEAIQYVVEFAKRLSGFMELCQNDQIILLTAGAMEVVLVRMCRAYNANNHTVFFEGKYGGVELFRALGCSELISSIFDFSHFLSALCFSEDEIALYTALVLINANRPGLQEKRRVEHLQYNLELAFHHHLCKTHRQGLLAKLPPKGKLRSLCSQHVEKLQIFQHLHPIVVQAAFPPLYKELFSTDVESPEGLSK
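Compounds are pin-transferred onto Drosophila Schneider cells expressing a copper-inducible Gal4–ROR gamma transactivation domain fusion. After 1 hr, copper sulfate is added to 700 uM final; luciferase is read 20 hr later.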
Coupling enz: inhibits coupling enzyme system, counter-screen for aldolase hits | coupling enzyme system counterscreen, AmpLite Red fluorescence | activity change, negative = inhibition, % at 58.2 µM, hits read low | 0.67% of 290,000 active; in the data active = activity change below about -30%
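First, compound is pin-transferred into glyceraldehyde-3-phosphate coupling-enzyme reagent at 57.5 uM final and held 10 min at RT. Next, substrate, coupling system and AmpLite Red are added. After 20 min RT, fluorescence (525/598 nm) is read.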
VP16 counter: counter-screen for ROR gamma inhibitors: Gal4-VP16 reporter. Drosophila S2 Gal4-VP16 UAS-luciferase, luminescence, 20 h. Potency, µM (titrated, usually from 53.6 µM), usual class: inhibitors. 3.5% of 310,000 active. AID 2546;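 note: Gal4-VP16 expression switched on by copper sulfate through the metallothionein promoter; nearly all actives have a fitted effect of over 50% in size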
Numbers stand for hits; n = inactive; u = inconclusive; x = no result given; [ ] = remark or other dose. Compounds with a hit are over-represented: about 8% of the library has one in this group of screens. Unless noted, calls come from the whole dose curve; as a rule, active = well fitted curve in the direction sought with a large enough effect; inconclusive = small, poorly fitted or top-dose-only effect, or another doubt; inactive = no such curve, though single readings can be large; an effect the other way counts as inactive or inconclusive.

SMILES	ELG1 DNA repair	TSHR antag	RORgamma inh	Coupling enz	VP16 counter
O=C(COc1ccc(Cl)cc1)N/N=C/c1cccc2cccnc12	u	n	12.6µM	x	10µM
COC(=O)c1c(/N=C/NOCc2ccc(Cl)cc2)sc2c1CCN(c1ncc(C(F)(F)F)cc1Cl)C2	n	n	n	n	n
COc1ccccc1CNc1ncncc1-c1ccc(N(C)C)cc1	x	x	22.4µM	n	n
Cc1cccc(C(=O)NC(=S)NNC(=O)COc2ccc(Cl)cc2)c1	n	n	4µM	n	u
Cc1cccc(OCCN2CSC(=S)N(C)C2)c1	n	n	12.6µM	n	14.1µM
Cc1ccc(C2=NC3(CCCCC3)NC2=S)cc1	u	n	2µM	n	3.98µM
O=C(NC(NC(=S)Nc1ccccc1C(=O)O)C(Cl)(Cl)Cl)c1ccco1 (stereo unspecified)	n	n	n	n	n
Cc1ccc(C(=O)NC(=S)NCc2ccco2)cc1	u	n	10µM	n	u
NNC(=S)Nc1c(Br)cc(F)cc1Br	n	n	6.3µM	n	u
CC(C)(C)c1nc(SCC(=O)N2CCCC2)c2ccccc2n1	n	n	n	n	n
COc1ccc(N/C=C/C(=O)c2ccccc2)cc1	u	n	7.9µM	n	10µM
CC(=O)c1cccc(NS(=O)(=O)c2ccc(N/C=C\C(=O)c3ccc(F)cc3)cc2)c1	u	n	n	x	n
Cc1cc(C(=O)CN2C(=O)c3ccccc3S2(=O)=O)c(C)n1-c1ccccc1	u	n	11µM	n	11µM
Clc1nnc(N/N=C/c2ccccc2)c2ccccc12	u	n	10µM	n	u
CCOc1cccc(-c2c(C(=O)N/N=C(\C)c3cccs3)nnn2-c2nonc2N)c1	16µM	n	u	x	u
CCn1c(CNC(=O)COc2ccc(C(C)C)cc2)nnc1SCC(=O)NC1CCCCC1C (stereo unspecified)	16µM	n	u	n	n
O=C(/C=C/Nc1cccc(O)c1)c1ccccc1	u	n	5µM	n	6.3µM
CCOC(=O)c1sc(N/N=C/c2cccc(C)c2)nc1C	u	n	7.9µM	n	u
CC(=O)N1CCC[C@@]2(CCN(C(=O)Nc3ccccc3)C2)C1	x	x	n	n	n
COc1cccc(CNC(=S)NC2CCCC2)c1	n	n	10µM	n	10µM
CCc1ccccc1NC(=S)NCC1CCN(c2ccc(OC)cc2)C1 (stereo unspecified)	n	n	2.51µM	n	10µM
O=c1[nH]c(SCc2nc3ccccc3c(=O)n2-c2ccccc2C(F)(F)F)nc2ccccc12	18µM	n	n	n	n
CCCC(=O)NC(c1cccs1)c1cc([N+](=O)[O-])c2cccnc2c1O (stereo unspecified)	n	n	5.6µM	-32	4µM
S=C(NC1CCCCC1)N(CCc1ccccc1)CCc1ccccc1	n	n	10µM	n	10µM
O=C(N/N=C\c1ccc(CNS(=O)(=O)c2ccc(Cl)cc2)o1)C(=O)Nc1ccc(Oc2ccccc2)cc1	n	n	12.6µM	n	12.6µM
SMILES	ELG1 DNA repair	TSHR antag	RORgamma inh	Coupling enz	VP16 counter
O=C(c1cccc(F)c1)N1CCC2(CCCN(Cc3cc(C(F)(F)F)cc(C(F)(F)F)c3)C2)CC1	x	x	n	n	n
COc1ccc(-c2n[nH]c(C)c2-c2cnn(-c3ccccc3)c2)c(O)c1	n	n	n	n	u
CCCCC#CC1C=CC(Oc2ccc(OC)cc2)C(CO)O1 (stereo unspecified)	x	x	n[10 µM]	n	n[10 µM]
COc1cc(C(=O)NCc2nnc(SCC(=O)NC3CCCCC3)o2)cc(OC)c1OC	n	n	n	x	n
CCOC(=O)Nc1ccc2c(CN3CCN(S(=O)(=O)c4ccc(C(C)C)cc4)CC3)cc(=O)oc2c1	n	n	x	x	x
CCn1c(-c2cc(Br)cc(OC)c2O)nc2cc(S(=O)(=O)N(C)C)ccc21	u	n	3.5µM	n	7.9µM
O=C(O)c1ccc(NCc2ccc3c(c2)OCO3)cc1	n	n	4µM	n	1.3µM
CCCCN(C)S(=O)(=O)c1ccc(C(=O)Nc2nnc(C3=COCCO3)o2)cc1	15µM	n	0.71µM	n	1.8µM
CC(C)C1C(=O)N(S(C)(=O)=O)[C@H]2CCN(C(=O)/C=C/CN3CCCCC3)[C@@H]12 (stereo partly specified)	x	x	n	n	n
CCC(C)C(=O)OC1C2CC3=C4CC(=O)OC(c5ccoc5)[C@]4(C)CCC3[C@@](C)(C2=O)C(CC(=O)OC)C1(C)C (stereo partly specified)	x	x	n	n	n
S=C(Nc1cc(Cl)cc(Cl)c1)N1CCCC1	n	n	5µM	n	u
CC(=O)N1CCN(C(=O)c2cc(=O)c3ccccc3o2)CC1	n	n	n	n	n
CCOc1ccc2[nH]c(=O)c(CN(Cc3nnnn3Cc3ccco3)C3CCCCC3)cc2c1	10µM	n	n	n	n
CSc1ccc(CN(C)CC(=O)NC(=O)NCCC2=CCCCC2)cc1	n	n	x	x	x
Cc1cc(C)cc(NC(=S)Nc2cccc3cnccc23)c1	u	n	12.6µM	-36.1	u
COc1ccc(S(=O)(=O)N2CCCC(C(=O)Nc3cccc(C(C)=O)c3)C2)cc1 (stereo unspecified)	u	n	u	n	4.47µM
CCSc1nnc(NC(=O)c2nc(S(=O)(=O)Cc3ccc(F)cc3)ncc2Cl)s1	n	n	u	x	11µM
O=C(OCC(=O)N1CCOCC1)c1cccc(S(=O)(=O)N2CCCc3ccccc32)c1	n	n	n	n	n
Cc1ccc(-c2ccc(/C=C(\C#N)C(N)=S)n2C)cc1	u	n	2.2µM	n	u
COC(=O)c1sccc1NS(=O)(=O)c1ccccc1[N+](=O)[O-]	n	n	x	x	x
O=C(NCc1ccc(Cl)cc1)c1cccc(NC(=O)c2ccccc2)c1	18µM	n	n[10 µM]	n	n
OC(c1cc(C(F)(F)F)nc2c(C(F)(F)F)cccc12)C1CCCCN1 (stereo unspecified)	u	x	n	n	n
CCCCCN(C(=O)CCC(=O)OC(C)C(=O)c1ccc(Cl)cc1)c1c(N)n(CCCC)c(=O)[nH]c1=O (stereo unspecified)	n	n	x	x	x
NCCC(=O)N[C@@H](Cc1cnc[nH]1)C(=O)O	x	x	u	n	n
Cc1ccc(C(=O)NNC(=O)c2ccc(S(=O)(=O)N3CCCCC3)cc2)cc1	n	n	x	x	x
